Source: PubChem BioAssay (Tox21)
Results filed as inconclusive are left out. Active and inactive are the calls of the source. Unless noted, calls follow the shape of the full dose curve.

Columns and labels:
[1] = Nuclear factor erythroid 2-related factor 2/antioxidant responsive element (Nrf2/ARE) small molecule agonists: qHTS cell viability counter screen in human keratinocytes (AID 1919968; active = well fitted curve in the direction sought with a large enough effect in the repeat runs; an effect the other way counts as inactive or inconclusive; also: nearly all actives have a fitted effect of over 55% in size; also: potency is read from the fitted curve at half-maximal effect)
Summary of the method: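 KeratinoSens cells (HaCaT keratinocytes stably carrying an ARE-luciferase reporter) were seeded at 1,500 cells/well and rested 5 h at 37 C/5% CO2. They were then exposed to compounds in DMSO for 23 h. Viability was read by CellTiter-Fluor fluorescence after 1 h.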

[2] = Nuclear factor erythroid 2-related factor 2/antioxidant responsive element (Nrf2/ARE) small molecule agonists: luciferase reporter gene qHTS assay in human keratinocytes (AID 1919969); also: nearly all actives have a fitted effect of over 35% in size; also: potency is read from the fitted curve at half-maximal effect
[3] = target: Gonadotropin-releasing hormone receptor (Homo sapiens) (UniProt P30968); test: Human gonadotropin-releasing hormone receptor (GnRHR) small molecule agonists, calcium flux assay in GnRHR-HEK293 cells (AID 1920063); also: nearly all actives have a fitted effect of over 35% in size
Summary of the method: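 HEK293 cells stably expressing human GnRHR were plated 18 h at 37 °C, loaded with calcium dye 1 h at 37 °C, then given compound in agonist mode; fluorescence (Ex/Em 480/540) read kinetically for 3 min at 1 s intervals.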

[4] = target: KiSS-1 receptor (Homo sapiens) (UniProt Q969F8); test: Human kisspeptin (KISS1R) small molecule agonists, calcium flux assay in KISS1R-HEK293 cells (AID 1920064; active = well fitted curve in the direction sought with a large enough effect in the repeat runs; an effect the other way counts as inactive or inconclusive)
Summary of the method: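 HEK293 cells stably expressing human KISS1R were plated 18 h at 37 °C, loaded with calcium dye for 1 h at 37 °C, then given compound by pin tool. Fluorescence (Ex/Em 480/540) was read kinetically for 3 min.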

[5] = G protein-coupled receptor (GPCR) small molecule agonists, calcium flux assay: HEK293 wild type cell line counter screen (AID 1920065)
Summary of the method: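 Cells were plated and cultured 18 h at 37 C/5% CO2, then loaded with calcium dye for 1 h at 37 C. Compounds in DMSO were pin-transferred in agonist mode, and fluorescence (Ex/Em 480/540) was read kinetically for 3 min at 1 s intervals.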

[6] = p53 small molecule agonists, cell-based qHTS assay with human liver microsomes (AID 1963577);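 also: p53 response element beta-lactamase reporter cells with liver microsomes plus NADPH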
Summary of the method: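 Metabolically competent format: test substances, human liver microsomes and NADPH (both 0.5 mg/mL final) incubated with p53RE-bla cells 16 h at 37 C. Beta-lactamase reporter signal then quantified by fluorescence.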

[7] = p53 small molecule agonists, cell-based qHTS assay with rat liver microsomes (AID 1963578)
Summary of the method: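 Each plate received p53RE-bla cells, then compound, then rat liver microsomes and NADPH (both 0.5 mg/mL final). Plates were held 16 h at 37 C, and beta-lactamase activity was detected with LiveBLAzer over 2 h.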

[8] = p53 small molecule agonists, cell-based qHTS assay with human liver microsomes: qHTS cell viability counter screen (AID 1963579); also: nearly all actives have a fitted effect of over 45% in size
Summary of the method: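 Tox21 library compounds, delivered from DMSO stocks, were tested on p53RE-bla cells together with 0.5 mg/mL human liver microsomes and 0.5 mg/mL NADPH (final) over 16 h at 37 C; CellTiter-Glo luminescence served as the cytotoxicity measure.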

[9] = p53 small molecule agonists, cell-based qHTS assay with rat liver microsomes: qHTS cell viability counter screen (AID 1963580); also: nearly all actives have a fitted effect of over 45% in size
Summary of the method: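 In HCT-116 cells carrying a p53 response element-bla reporter, compounds were metabolically activated in situ by rat liver microsomes with NADPH over 16 h. Cell ATP content then served as the cytotoxicity measure.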

[10] = p53 small molecule agonists, cell-based qHTS assay (AID 1963582; active = well fitted activation curve with a large enough effect in the signal ratio in the repeat runs, not every such curve was filed as active; the % refers to the signal ratio)
Summary of the method: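 p53RE-bla beta-lactamase reporter cells rested 5 h at 37 C/5% CO2, then received compounds in DMSO by pin transfer and were incubated 16 h at 37 C. LiveBLAzer B/G FRET substrate was loaded for 2 h at room temperature before fluorescence reading.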

[11] = target: Muscarinic acetylcholine receptor M1 (Homo sapiens) (UniProt P11229); test: Cholinergic receptor muscarinic 1 (CHRM1) small molecule antagonists, cell-based qHTS assay (AID 1963588); also: nearly all actives have a fitted effect of over 40% in size
Summary of the method: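 CHRM1-CHO calcium-flux assay, antagonist mode. Cells were seeded 18 h, dye-loaded 1 h at 37 C and given compound for 5 min at RT, then acetylcholine was added at 50nM. FDSS fluorescence was read 3 min; 15 concentrations, three runs.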

[12] = target: Muscarinic acetylcholine receptor M1 (Homo sapiens) (UniProt P11229); test: Cholinergic receptor muscarinic 1 (CHRM1) small molecule agonists, cell-based qHTS assay (AID 1963589); also: nearly all actives have a fitted effect of over 35% in size
Summary of the method: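 CHO cells stably expressing human CHRM1, seeded 18 h at 37 C/5% CO2, dye-loaded 1 h at 37 C, then given compound in agonist mode; intracellular calcium fluorescence read kinetically at 1 s intervals. Fifteen concentrations, three independent runs.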

[13] = cAMP Responsive Elements (CRE) small molecule agonists, cell-based qHTS assay (AID 1963590)
Summary of the method: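 CRE-bla HEK 293T cells in DMEM with 10% dialyzed FBS, NEAA, pyruvate and 25 mM HEPES were plated 18 h at 37 C/5% CO2, then exposed to compounds in DMSO for 3 h before LiveBLAzer B/G FRET substrate addition.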

[14] = cAMP Responsive Elements (CRE) small molecule antagonists, cell-based qHTS assay (AID 1963591; active = well fitted inhibition curve with a large enough effect in the signal ratio in the repeat runs, not every such curve was filed as active; the % refers to the signal ratio)
Summary of the method: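 CRE-bla HEK293T cells were plated 18 h at 37 °C/5% CO2, pinned with compound in DMSO, then stimulated with NKH477 at 0.25 uM final for 3 h. LiveBLAzer B/G FRET substrate was added and plates incubated 2 h at room temperature.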

[15] = target: D(2) dopamine receptor (Homo sapiens) (UniProt P14416); test: Dopamine D2 receptor (DRD2) small molecule antagonists, cell-based qHTS assay (AID 1963595; active = well fitted inhibition curve with a large enough effect in the signal ratio in the repeat runs, with a control signal flat; the % refers to the signal ratio; also: potency is read from the fitted curve at half-maximal effect)
Summary of the method: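 Cells were plated and grown for 24 h at 37 °C. Ro20-1724 (0.1 mM final) went in first, then compound for 10 min. NKH477 (200 nM) with quinpirole (12 nM) followed for 30 min at RT, then HTRF detection reagents for 1 h.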

[16] = p53 small molecule agonists, cell-based qHTS assay: qHTS cell viability counter screen (AID 1963581); also: nearly all actives have a fitted effect of over 45% in size
Summary of the method: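 p53RE-bla HCT-116 cells were exposed to compounds for 16 h at 37 C; after the beta-lactamase FRET read in the same wells, CellTiter-Glo was added and luminescence (intracellular ATP) read after 30 min at room temperature.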

[17] = target: Beta-2 adrenergic receptor (Homo sapiens) (UniProt P07550); test: Adrenergic beta2 receptor (ADRB2) small molecule antagonists, cell-based qHTS assay (AID 1963592); also: series mostly up to about 92 µM; nearly all actives have a fitted effect of over 50% in size
Summary of the method: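 Cells (CHO, stable ADRB2 overexpression) incubated 18-20hr at 37C; compounds added from DMSO; agonist mix (1nM isoproterenol, 100uM IBMX, 25uM Ro-20-1724) added; 0.5hr RT; d2-cAMP and anti-cAMP-cryptate added; 1hr RT; 665/615 nm read.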

[18] = target: D(2) dopamine receptor (Homo sapiens) (UniProt P14416); test: Dopamine D2 receptor (DRD2) small molecule agonists, cell-based qHTS assay (AID 1963594); also: nearly all actives have a fitted effect of over 35% in size; also: potency is read from the fitted curve at half-maximal effect
Summary of the method: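 HEK293 cells stably expressing DRD2 were cultured 24 h at 37 C, then given Ro20-1724 (0.1 mM final) and compounds for 10 min at room temperature. NKH477 (200nM) was then added for 30 min. cAMP was read by HTRF.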

[19] = target: 5-hydroxytryptamine receptor 2A (Homo sapiens) (UniProt P28223); test: 5-hydroxytryptamine receptor 2A (HTR2A) small molecule antagonists, cell-based qHTS assay (AID 1963586); also: nearly all actives have a fitted effect of over 45% in size; also: potency is read from the fitted curve at half-maximal effect
Summary of the method: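 Antagonist-mode intracellular calcium assay: DOI (4 nM) added after 5 min compound pre-incubation at room temperature to dye-loaded HTR2A-CHO cells. Fluorescence followed for 3 min, sampled every second.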

[20] = target: 5-hydroxytryptamine receptor 2A (Homo sapiens) (UniProt P28223); test: 5-hydroxytryptamine receptor 2A (HTR2A) small molecule agonists, cell-based qHTS assay (AID 1963587); also: nearly all actives have a fitted effect of over 30% in size; also: potency is read from the fitted curve at half-maximal effect
Summary of the method: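 HTR2A-CHO cells, plated 18 h at 37 C/5% CO2, dye-loaded 1 h at 37 C; compounds in DMSO added by pin tool (agonist mode). Intracellular calcium flux read as kinetic fluorescence on FDSS over 2 min at 1 s intervals.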

Measured: Potency

Sequence of Beta-2 adrenergic receptor (Homo sapiens) (P07550 whole entry, looked up): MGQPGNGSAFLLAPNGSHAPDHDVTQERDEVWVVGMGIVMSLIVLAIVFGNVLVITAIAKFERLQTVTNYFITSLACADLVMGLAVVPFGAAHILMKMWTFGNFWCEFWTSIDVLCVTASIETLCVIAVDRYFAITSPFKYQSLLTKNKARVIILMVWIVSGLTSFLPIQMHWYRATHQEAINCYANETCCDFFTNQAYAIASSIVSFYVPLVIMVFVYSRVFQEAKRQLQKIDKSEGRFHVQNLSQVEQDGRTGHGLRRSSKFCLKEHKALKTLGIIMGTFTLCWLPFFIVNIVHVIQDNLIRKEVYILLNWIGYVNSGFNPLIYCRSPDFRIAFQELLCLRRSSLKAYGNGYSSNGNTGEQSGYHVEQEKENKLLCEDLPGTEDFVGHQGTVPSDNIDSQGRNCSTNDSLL
Sequence of 5-hydroxytryptamine receptor 2A (Homo sapiens) (P28223 whole entry, looked up): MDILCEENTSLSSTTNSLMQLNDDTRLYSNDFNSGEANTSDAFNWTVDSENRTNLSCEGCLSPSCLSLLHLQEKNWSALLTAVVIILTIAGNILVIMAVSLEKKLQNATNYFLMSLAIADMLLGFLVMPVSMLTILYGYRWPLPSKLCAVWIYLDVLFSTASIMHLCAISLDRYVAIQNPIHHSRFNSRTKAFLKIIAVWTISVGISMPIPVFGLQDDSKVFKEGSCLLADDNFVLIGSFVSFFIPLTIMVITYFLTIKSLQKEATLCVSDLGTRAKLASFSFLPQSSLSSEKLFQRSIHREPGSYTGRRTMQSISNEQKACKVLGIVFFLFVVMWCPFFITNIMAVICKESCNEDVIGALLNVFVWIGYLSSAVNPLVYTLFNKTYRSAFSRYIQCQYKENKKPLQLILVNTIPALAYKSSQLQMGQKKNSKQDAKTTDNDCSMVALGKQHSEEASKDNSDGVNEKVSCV
Sequence of Muscarinic acetylcholine receptor M1 (Homo sapiens) (P11229 whole entry, looked up): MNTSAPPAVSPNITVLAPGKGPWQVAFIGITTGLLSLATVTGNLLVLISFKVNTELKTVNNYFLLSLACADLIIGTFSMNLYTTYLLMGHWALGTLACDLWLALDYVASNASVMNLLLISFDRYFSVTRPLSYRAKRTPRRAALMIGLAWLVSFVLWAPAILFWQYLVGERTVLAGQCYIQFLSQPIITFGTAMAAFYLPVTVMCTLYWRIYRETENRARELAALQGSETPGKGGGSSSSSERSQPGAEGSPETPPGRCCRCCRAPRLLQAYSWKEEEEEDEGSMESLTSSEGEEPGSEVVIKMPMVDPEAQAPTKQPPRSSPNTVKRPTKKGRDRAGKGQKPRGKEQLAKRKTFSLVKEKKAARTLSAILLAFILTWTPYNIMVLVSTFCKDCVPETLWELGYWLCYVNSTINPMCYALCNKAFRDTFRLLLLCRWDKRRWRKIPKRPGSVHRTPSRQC
Sequence of Gonadotropin-releasing hormone receptor (Homo sapiens) (P30968 whole entry, looked up): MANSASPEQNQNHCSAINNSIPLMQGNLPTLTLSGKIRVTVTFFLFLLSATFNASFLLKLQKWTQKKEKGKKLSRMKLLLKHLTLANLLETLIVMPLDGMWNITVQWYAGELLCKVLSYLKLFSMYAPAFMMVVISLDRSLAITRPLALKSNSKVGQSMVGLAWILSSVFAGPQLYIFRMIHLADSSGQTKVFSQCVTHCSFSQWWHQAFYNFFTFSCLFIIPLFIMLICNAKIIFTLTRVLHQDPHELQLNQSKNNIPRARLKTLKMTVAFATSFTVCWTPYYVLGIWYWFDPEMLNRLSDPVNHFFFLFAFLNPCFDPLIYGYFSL
Sequence of D(2) dopamine receptor (Homo sapiens) (P14416 whole entry, looked up): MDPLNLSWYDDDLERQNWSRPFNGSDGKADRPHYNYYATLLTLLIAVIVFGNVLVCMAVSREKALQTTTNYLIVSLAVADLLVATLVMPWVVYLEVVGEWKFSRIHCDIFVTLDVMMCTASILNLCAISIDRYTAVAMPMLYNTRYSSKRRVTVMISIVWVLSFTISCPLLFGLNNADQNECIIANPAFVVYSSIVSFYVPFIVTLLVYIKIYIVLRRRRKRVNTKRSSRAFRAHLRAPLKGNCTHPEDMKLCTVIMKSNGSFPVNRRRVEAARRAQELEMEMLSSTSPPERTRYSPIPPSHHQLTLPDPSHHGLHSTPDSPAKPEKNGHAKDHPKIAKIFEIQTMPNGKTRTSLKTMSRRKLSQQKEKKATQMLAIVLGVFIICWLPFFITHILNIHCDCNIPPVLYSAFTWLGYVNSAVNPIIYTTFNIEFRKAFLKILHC
Sequence of KiSS-1 receptor (Homo sapiens) (Q969F8 whole entry, looked up): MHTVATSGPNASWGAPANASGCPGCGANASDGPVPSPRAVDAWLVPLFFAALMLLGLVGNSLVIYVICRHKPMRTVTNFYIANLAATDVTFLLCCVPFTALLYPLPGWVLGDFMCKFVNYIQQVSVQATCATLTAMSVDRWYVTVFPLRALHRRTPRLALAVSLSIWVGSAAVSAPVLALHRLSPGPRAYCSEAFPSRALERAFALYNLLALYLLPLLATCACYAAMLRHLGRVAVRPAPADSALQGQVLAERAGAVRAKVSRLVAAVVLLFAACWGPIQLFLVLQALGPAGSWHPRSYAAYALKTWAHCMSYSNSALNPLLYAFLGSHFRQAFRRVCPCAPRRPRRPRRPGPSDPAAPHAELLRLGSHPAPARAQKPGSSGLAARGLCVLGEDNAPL

Clc1ccccc1N1CCNCC1
not listed: [16] | [17] | [18] | [19] | [20]
inactive: all other assays above

Nc1cc(Cl)ccc1O
active: [2] 52.7 µM
not listed: [10] | [15] | [19] | [20]
inactive: all other assays above

CN1C[C@@H](NS(=O)(=O)N(C)C)C[C@@H]2c3cccc4c3c(cn4C)C[C@H]21
active: [19] 0.13 µM | [18] 3.76 µM | [15] 1.19 µM
not listed: [14] | [16]
inactive: all other assays above

CC(C)NCC(O)c1ccc(N)c(C#N)c1 (stereo not given)
active: [19] 18.3 µM | [20] 7.56 µM
not listed: [12] | [13] | [14] | [15] | [16] | [17]
inactive: all other assays above

Nc1cc(Cl)ccc1Cl
not listed: [16] | [19]
inactive: all other assays above

CCC(C)c1cc([N+](=O)[O-])cc([N+](=O)[O-])c1OC(=O)C=C(C)C (stereo not given)
active: [1] 48.6 µM | [2] 24.3 µM
not listed: [8] | [10] | [13] | [14] | [18] | [20]
inactive: all other assays above
